Assay outcomes (PubChem BioAssay)
Rows were chosen to be rich in hits. Some 13% of all compounds tested hit in one or more screens of this group.
USP7 inh – blocks human USP7 ubiquitin-rhodamine cleavage; Q93009; purified USP7, Ub-rhodamine cleavage fluorescence; inhibition, % at 20 µM; 0.3% of 47,000 active; AID 1645854
USP8 block – inhibitors of human USP8 deubiquitinase | 4.2% of 47,000 active | inhibition, % at 20 µM | AID 1645853 | P40818 | purified USP8, Ub-rhodamine cleavage fluorescence, 30 min
USP30 block – inhibitors of human USP30 deubiquitinase. inhibition, % at 25 µM. AID 1645860. Q70CQ3. 5.3% of 47,000 active. purified USP30, Ub-rhodamine cleavage fluorescence
USP10 inh – blocks human USP10 ubiquitin-rhodamine cleavage | Q14694 | purified USP10, Ub-rhodamine fluorescence, 60 min | inhibition, % at 20 µM | 1.1% of 47,000 active | AID 1645856
USP17 block – blocks human USP17 ubiquitin-rhodamine cleavage | inhibition, % at 50 µM | purified USP17, Ub-rhodamine cleavage fluorescence, 3 h | AID 1645855 | 6.5% of 47,000 active
UCHL1 inh – blocks human UCHL1 ubiquitin-rhodamine cleavage; 0.2% of 47,000 active; purified UCHL1, Ub-rhodamine cleavage fluorescence; P09936; inhibition, % at 20 µM
An asterisk follows results filed as active; i = inactive; . = no result given. No stated cut-off is given here; in the data, active means inhibition above about 30%; inactive means the rest.

SMILES	USP7 inh	USP8 block	USP30 block	USP10 inh	USP17 block	UCHL1 inh
CCn1nnc2c(N3CCN(c4ccc(F)cc4)CC3)ncnc21	-16.1	-2.2	.	-0.2	-6.3	0.4
Cn1c(=O)[nH]c(=O)c2c1nc(NCc1ccco1)n2CCO	1.9	1.6	19.6	-0.4	0.3	-1.3
O=C(C1CCCO1)N1CCN(c2ccc(-c3ccc4c(c3)OCO4)nn2)CC1 (configuration not stated)	5.1	14.5	22.3	1.1	23.8	0.1
Cc1cccc(NC(=O)C(C)n2c(C)nc3onc(C)c3c2=O)c1 (configuration not stated)	0.1	0.0	-5.8	-1.9	0.2	1.8
O=C(Nc1ccccc1-c1nc2ccccc2[nH]1)c1ccc(Br)cc1	2.2	10.6	-6.7	4.1	-11.6	-3.0
COc1ccc(-c2cc3ncnc(NC(C)c4ccco4)c3s2)cc1 (configuration not stated)	-21.4	15.1	-20.8	-7.3	58.3*	-11.3
Cc1cccc(N2CCN(C(=O)c3noc4c3CCc3sccc3-4)CC2)c1C	-39.8	0.7	4.3	8.8	-8.2	4.4
Cc1nc(N2CCOCC2)ncc1-c1cc(=O)[nH]c(N2c3ccccc3CC2C)n1 (configuration not stated)	8.8	12.0	3.8	7.6	-2.4	4.1
CCCCOC(=O)c1c(C)oc2c1cc(NS(=O)(=O)c1ccc(CC)cc1)c1ccccc12	0.7	44.8*	-51.4	8.9	14.3	1.9
COc1cc(-c2nc(C(N)=O)c3[nH]c(=O)n(-c4ccc(C)cc4)c3n2)cc(OC)c1OC	9.6	0.3	45.4*	0.8	74.7*	8.4
COCCCN1CCS(=O)(=O)c2c(Cl)c(F)nc(Oc3ccccc3F)c21	-145.7	95.4*	-29.8	12.7	87.9*	18.4
Cc1cccc2c(=O)n(C)c(CCC(=O)NCc3cc(F)ccc3F)nc12	1.4	5.3	44.8*	-0.9	37.7*	1.4
O=C(COc1cc([N+](=O)[O-])cc2cccnc12)NCCC1=CCCCC1	-14.8	97.6*	37.0*	2.2	85.5*	3.9
NS(=O)(=O)c1ccc(CCNC(=O)Cc2cc(-c3ccc(F)cc3)on2)cc1	0.4	47.9*	-11.6	-3.2	8.0	0.0
COc1ccc(-c2csc(-c3cc4c([nH]c3=O)CC(c3ccco3)CC4=O)n2)cc1 (configuration not stated)	-34.0	-15.6	-188.4	-6.0	21.1	-35.8
O=[N+]([O-])c1cc(C(F)(F)F)cc([N+](=O)[O-])c1Oc1ccc(S(=O)(=O)N2CCOCC2)cc1	2.3	-61.3	-2.1	4.5	-5.2	-2.6
CC[C@H](C)C[C@H]1CC[C@](O)([C@](C)(O)C(=O)N[C@@H]2C(=O)N3NCCC[C@@H]3C(=O)N(O)[C@@H](C)C(=O)NCC(=O)N3NCCC[C@H]3C(=O)N(O)[C@H](C)C(=O)O[C@H]2C(C)C)O[C@@H]1C	-141.9	-0.4	60.8*	-2.2	41.4*	3.4
COc1cccc(O[C@@H]2C[C@@H](NC(=O)c3ocnc3C)[C@H](O)[C@H]2O)c1	0.1	-13.6	-11.1	-11.9	-26.3	-2.1
CCOc1ccccc1-c1noc(CCn2c(=O)[nH]c3ccccc3c2=O)n1	0.1	20.8	35.1*	3.5	9.5	3.7
O=C(c1cnc2[nH][nH]c(=O)c2c1)c1cc(Cl)cc(Cl)c1O	78.9*	94.4*	45.7*	86.5*	88.8*	61.9*
COc1cccc(CNc2cc(C(C)C)nc3nc(-c4cccnc4)nn23)c1	2.2	6.0	19.8	1.2	35.3*	2.4
Cc1oc2c(c1C(=O)NCC1CCCO1)CN(Cc1cccc(F)c1)CC2 (configuration not stated)	-6.8	-12.0	-107.9	-3.4	-35.9	-6.2
Cc1ccc(C(=O)Nc2ncn(CC(=O)Nc3ccccc3)n2)cc1	3.6	15.2	41.2*	0.0	24.6	1.4
Cc1cc(C)cc(-n2ccnc(SCC(=O)Nc3cccc(Cl)c3)c2=O)c1	5.7	-4.3	54.5*	7.2	34.2*	4.5
CC(C)Oc1ccc(CNC(=O)c2ccc3ccnc(N4CCN(c5ccccc5F)CC4)c3c2)cc1	3.4	28.2	-0.9	0.3	6.4	2.8
SMILES	USP7 inh	USP8 block	USP30 block	USP10 inh	USP17 block	UCHL1 inh
COc1cc(NC(=O)Cn2cc(C(=O)c3ccccc3)c(=O)c3cc(Cl)ccc32)cc(OC)c1	51.5*	97.0*	-22.9	61.9*	0.1	10.5
CN1CC2CN(S(=O)(=O)c3ccc4ncsc4c3)CCN2Cc2ccccc21 (configuration not stated)	-155.5	-188.5	i	-5.3	-150.6	-149.0
O=c1c(-c2ccc(Cl)cc2Cl)c(O)nc2n1CCC2	-1.7	-1.4	-1.7	1.0	4.9	-2.4
COc1cccc(C(=O)Nc2cc3c4c(c2)CC(=O)N4CCC3)c1	-1.7	65.1*	-18.3	-1.2	16.8	2.2
CCOC(=O)c1sc2nc(C)nc(NCc3ccccn3)c2c1C	-2.4	4.8	30.5*	-0.6	10.7	-5.2
Cc1ccc(C)c(NC(=O)Cn2cc(C(=O)C3CC3)c3ccccc32)c1	35.4*	92.9*	75.8*	45.6*	62.4*	3.5
CCn1cc(Cn2cc(N)cn2)cn1	-2.0	73.1*	-13.2	0.9	12.8	-0.2
CCC(=O)Nc1ccc(C(=O)CN2C(=O)NC(c3ccccc3)(c3ccccc3)C2=O)cc1	-7.0	-5.9	-61.5	-7.1	-7.6	0.4
CC1Cc2ccccc2N1Cc1cc[nH]c(=O)c1 (configuration not stated)	-36.5	45.2*	-310.8	-9.4	-33.7	-17.6
COc1ccc(NC(=O)CNC(=O)c2ccc3nc(-n4cccc4)sc3c2)cc1	-21.6	82.5*	-44.8	27.8	30.9*	11.2
CC(NC(=O)CCC(=O)N1CCc2c(c(C(=O)N3CCCC3)nn2C)C1)c1ccccc1 (configuration not stated)	-44.7	11.6	0.8	3.1	6.6	-2.2
CCOc1ccc(CC(=O)NCC(=O)N2CCC3(CC2)NCCc2[nH]cnc23)cc1	1.8	30.5*	9.4	-2.8	10.5	-0.7
O=c1[nH]c2ccccc2c(=O)n1CCc1nc(-c2ccc(F)cc2)no1	1.5	-7.2	-0.3	0.2	35.6*	-0.1
CCOC(=O)CSc1nnc(CNC(=O)c2ccc(F)cc2)n1-c1ccccc1	-3.1	0.1	-2.1	-1.6	-5.6	-7.2
CC(C)c1cc(NCc2ccco2)n2nc(-c3cccnc3)nc2n1	4.8	8.6	36.6*	0.8	31.3*	5.7
O=c1c2ccc(Cl)cc2ncn1Cc1csc(-c2ccccc2)n1	5.0	16.8	0.0	3.2	26.9	2.0
CC(C)c1nnc(NC(=O)N2CCCCCC2)s1	-12.5	-7.0	-18.6	-6.2	-7.0	-4.8
COc1ccc(NC(=O)c2cc(-c3cccnc3)n(-c3ccccc3)n2)c(OC)c1	8.4	11.0	20.8	7.0	29.6	4.2
Cc1cc(C)c2cc(C(=O)NC3CCN(Cc4ccccc4)CC3)[nH]c2c1	7.5	23.6	67.4*	2.0	23.3	2.1
CC1CCN(C(=O)c2cnc3scc(-c4ccccc4)n3c2=O)CC1	0.1	3.4	-5.6	0.2	0.9	-0.9
Cc1cc(=O)oc2cc(OCC(=O)NC3CCN(Cc4ccccc4)CC3)ccc12	6.3	-0.3	-12.2	-0.7	1.5	1.7
Cc1ccc(S(=O)(=O)N(Cc2cccnc2)Cc2cc3cccc(C)c3[nH]c2=O)cc1	0.0	-20.9	0.3	-0.5	-9.3	0.2
Cc1cccc(N(CC(=O)NCC2CCCO2)C(=O)CCC(=O)Nc2nccs2)c1C (configuration not stated)	1.8	14.3	19.2	1.9	3.7	2.1
